An excerpt weighted towards active compounds, which were near 21% of everything screened.
Shiga inhibitor = blocks Shiga toxin action in Vero cells; Vero cells, Shiga toxin protein synthesis inhibition reporter; inhibition, % at 38.7 µM; actives 9.2% (n = 290,000); in the data active means inhibition mostly above about 28%, no sharp cut-off; inactive means mostly below about 43%; further: 0% is about no effect
CHX counter = affects cycloheximide protein synthesis inhibition readout, counter-screen | cell reporter, cycloheximide protein synthesis inhibition counterscreen | max response, % | actives 12% (n = 300,000) | AID 2314; in the data active means max response mostly above about 13%, no sharp cut-off; inactive means mostly below about 14%; further: read at 38.3 µM for the half of the compounds with a filed dose; 0% is about no effect
Pf growth 96h = inhibits malaria parasite growth, 96 h. P. falciparum luciferase reporter growth, 96 h. Potency, µM (highest dose often 28.7 µM), without a hit: top-dose activity change, negative = inhibition, hits mostly inhibitors. actives 6.9% (n = 320,000); further: potency means the concentration at half of the fitted maximal effect; on the % scale 0 is the no-effect control and ±100 the full control effect
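Two-generation exposure (96 h) targets delayed-death phenotype. Reporter parasites carrying integrated firefly luciferase, in red cells at 2% hematocrit and 0.05% parasitemia final, kept at 37 C, 5% CO2; luminescence loss indicates inhibition.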
Pf growth 48h = inhibits P. falciparum growth in the first generation, 48 h. P. falciparum luciferase growth in erythrocytes, 48 h. Potency, µM (highest dose often 28.7 µM), without a hit: at the top dose activity change, negative = inhibition, actives largely listed as inhibitors. actives 5.9% (n = 310,000). AID 504832; further: potency means the concentration at half of the fitted maximal effect; on the % scale 0 is the no-effect control and ±100 the full control effect
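Firefly luciferase activity from engineered P. falciparum reports growth; inhibitors lower the luminescent signal. Cultures contained 2% hematocrit erythrocytes at 0.1% final parasitemia.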
An asterisk follows results filed as active; i = inactive; ? = inconclusive; / = no result shown; + = active, no number; ! = not confirmed by another sample; [ ] = dose if it differs, or a comment. Unless noted, the call rests on the fitted dose curve; in most records, active means well fitted inhibition curve with a large enough effect; inconclusive means small, poorly fitted or top-dose-only effect, or another doubt; inactive means no such curve, though single readings can be large or run the other way.

SMILES | Shiga inhibitor | CHX counter | Pf growth 96h | Pf growth 48h
Cc1cc(C(=O)NCc2ccco2)no1 | 59 | 7 | / | 10%
N#CCCN(CCC#N)C(=O)C1c2ccccc2Oc2ccccc21 | / | 0 | 19% | 4%
O=C(/C=C/Nc1ccccc1)c1ccc(Oc2ncccn2)cc1 | 109* | 24* | 263% | 220%
Cc1c(NC(=O)CC2NC(=O)NC2=O)c(=O)n(-c2ccccc2)n1C (stereo unspecified) | -23 | 0 | 4% | 12%
COc1cccc(CNC(=O)C2CCN(S(=O)(=O)c3ccc4c(c3)CC(C)N4C(C)=O)CC2)c1 (stereo unspecified) | -6 | -5 | ? | ?
CCN(CC)CCCN=C1N[C@@H](c2ccccc2)C(C(=O)OC)=C(C)N1CC | -8 | 1 | 1.7µM*! | ?
Cc1ccccc1NC(=O)CCl | -11 | 9 | ? | ?
COc1ccc(F)cc1C(=O)C1CCCN(Cc2c[nH]c3ccccc23)C1 (stereo unspecified) | 4 | -3 | 13µM* | ?
NC(=O)C1CCN(CC(=O)Nc2ccccc2N2CCOCC2)CC1 | -6 | -5 | 15% | 5%
O=S(=O)(NN1CCOCC1)c1ccc(Br)cc1 | -9 | -3 | 1% | 6%
Cn1cc(C(=O)Nc2ccccn2)c(=O)c2ccccc21 | 47* | 20* | ? | 159%
CS(=O)(=O)N(CCc1ccccc1)CC(=O)NCc1cccnc1 | -8 | -4 | 11% | 2%
CC(=O)Cc1nsc(Nc2cccc(C)c2)n1 | 92* | 28* | i | 93%
CCN(CC)C(=O)c1ccc(COc2ccc(Cl)c(C)c2)o1 | / | 30* | ? | 12%
CC1Cc2ccccc2N1C(=O)CN1C(=O)NC(C)(CCc2ccccc2)C1=O (stereo unspecified) | -2 | 14* | ? | -29%
O=C(NCc1ccccc1)c1nc(S(=O)(=O)Cc2ccccc2)ncc1Cl | 48 | 27* | ? | 15%
COc1ccc(OCC(=O)Nc2ccc(OC)c(S(=O)(=O)N3CCCCC3)c2)cc1 | / | / | 7% | -6%
CC(C)c1ccc(CCNC(=O)CSC(=S)N2CCCC2)cc1 | / | / | -5% | 15%
Cc1nc(SCC(=O)Nc2ccc(CN3CCCC3)cc2)c2c(C)c(C)sc2n1 | / | / | 13µM* | 9.3µM*
Cc1sc2nc(-c3cccnc3)nc(Cl)c2c1-c1ccccc1 | 7 | 11 | ? | 8.3µM*
O=Cc1cn(-c2ccccc2)nc1-c1ccc(F)cc1 | 16 | + | ? | 30%
COc1ccc(NC(=O)C(=O)c2cn(CC(=O)N3CCCC3)c3ccccc23)cc1OC | -6 | -3 | ? | -24%
Cc1ccc(NC(=O)CC2NCCNC2=O)cc1Cl (stereo unspecified) | 33 | 13 | 12% | 17%
CC(C)c1onc(C(=O)Nc2ccc3c(c2)OCO3)c1[N+](=O)[O-] | 52* | 33* | 39% | 8%
COc1cccc(C(=O)Nc2ccc(N3CCN(S(C)(=O)=O)CC3)cc2)c1 | 26 | 13 | 57% | /
SMILES | Shiga inhibitor | CHX counter | Pf growth 96h | Pf growth 48h
CC(C)(C)c1nnc(NC(=S)Nc2ccccc2)s1 | 115* | 37* | 36% | -3%
COc1cc(C(=O)Nc2nc(-c3cccs3)cs2)cc(OC)c1OC | -9 | 8 | 14%[5.75 µM] | 12µM*
COc1cccc(C2C(C#N)=C(N)OC3=C2C(=O)CC(c2ccco2)C3)c1OCc1ccc(F)cc1 (stereo unspecified) | -8 | -4 | 65% | 6.6µM*
CCc1ccc(NC(=O)C2CCCN(S(=O)(=O)c3cccs3)C2)cc1 (stereo unspecified) | 30 | 21* | ? | ?
CC1C(=O)Nc2ccc(S(=O)(=O)NCCc3ccc(Cl)cc3)cc2NC1=O (stereo unspecified) | 7 | 5 | 0% | 32%
COc1cccc(N2CCN(C(=O)c3oc4ccccc4c3NC(=O)CCc3cc(OC)no3)CC2)c1 | -9 | -1 | ? | ?
O=C(C[n+]1cn(C(F)F)c2ccccc21)c1ccc(OC(F)F)cc1 | 61* | 29* | 27% | -5%
CC(=O)Nc1sc2c(c1C(c1ccncc1)N1CCOCC1)CCCC2 (stereo unspecified) | -5 | 1 | 8.3µM* | 4.7µM*
O=C(c1ccc([N+](=O)[O-])c(CS(=O)(=O)c2ccc(Cl)cc2)c1)N1CCCC1 | -10 | 0 | -2% | -9%
COc1cccc(-c2nc(-c3ccccc3)c(-c3ccccc3)[nH]2)c1OCC(=O)O | -4 | -1 | 183% | ?
O=c1c2sccc2n(Cc2cc(=O)n3ccccc3n2)c(=O)n1-c1ccccc1 | -5 | 1 | 4.7µM* | 0%
CCc1nnc(NC(=O)c2ccc(COc3ccc(C)cc3)o2)s1 | -8 | 4 | ? | 22%

Source: PubChem
